In PubChem BioAssay AID1240 (Sanford-Burnham Center for Chemical Genomics, 2008):
Hit rate of the full screen: of about 50,000 compounds, about 800 (1.6%) showed an effect of 50% or more. The sample holds strong results, similar compounds and a random draw of the others, so the mix is not that of the screen.

What follows are compounds tested against Bcl-2-like protein 10 (Homo sapiens) (UniProt Q9HD36) (assay: Phenotype converters, Bcl-B/TR3 peptide binding displacement, primary biochemical FP (AID 1240;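 further: 0% = Bcl-B with tracer peptide and DMSO and 100% = tracer peptide lacking Bcl-B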)). Details: GST-Bcl-B / FITC-TR3 peptide fluorescence polarization; stronger effect = higher value; compound at 3.75 mg/L.
Bcl-2-like protein 10 (Homo sapiens), sequence (Q9HD36 whole entry, looked up): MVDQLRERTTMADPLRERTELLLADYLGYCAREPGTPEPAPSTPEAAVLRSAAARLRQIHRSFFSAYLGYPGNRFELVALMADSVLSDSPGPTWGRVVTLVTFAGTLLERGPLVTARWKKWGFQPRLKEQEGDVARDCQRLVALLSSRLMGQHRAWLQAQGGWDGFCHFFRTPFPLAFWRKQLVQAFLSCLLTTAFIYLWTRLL
For `C/C(=N\NC(=O)c1cc(C23CC4CC(CC(C4)C2)C3)[nH]n1)c1ccc(N)cc1`, the displacement was -8.7%.
Work on `Cc1ccc(NCC(=O)N/N=C\c2ccc(OCc3ccccc3)cc2)cc1` yielded a displacement of 6.5%.
`COc1cc(C(=O)Oc2ccc(Cl)cc2C)cc(OC)c1OC` was tested, and the displacement was 2.1%.
`Cc1cc(N2C(=O)NC(=O)/C(=C\c3cn(C)c4ccccc34)C2=O)ccc1Br` was tested, and the displacement was 126%.
`CCOc1cc(C(=O)Nc2ccc3c(c2)OCCO3)cc(OCC)c1OCC` showed a displacement of -7.7%.
With `CC(=O)Oc1ccc2c(c1)oc(=O)c1c3cc(OC(C)=O)c(OC(C)=O)cc3oc21` the displacement was 12.7%.
`O=Cc1cn(-c2ccccc2)nc1-c1ccc(Cl)cc1` showed a displacement of 7.5%.
`Cc1ccc(N2C(=O)NC(=O)/C(=C\c3ccc(-c4cccc([N+](=O)[O-])c4)o3)C2=O)cc1` gave a displacement of -5.9%.
`CCSc1nc2ccccc2n1Cc1ccc(OC)c([N+](=O)[O-])c1` gave a displacement of 10.5%.
`CCCCOC(=O)c1cccc(NC(=O)COc2ccc3c(C)cc(=O)oc3c2)c1` gave a displacement of -41.8%.
`N#C/C(=C/c1ccc(-c2ccc3c(c2)C(=O)NC3=O)o1)C(N)=O` was tested, and the displacement was 140%.
Compound `COc1cccc(C2C(C(=O)Nc3ccccc3)=C(C)N=c3s/c(=C/c4ccccc4OC)c(=O)n32)c1` (stereo not given) has a displacement of 12.1%.
Work on `O=C1OC(/C=C/c2ccccc2)=NC/1=C/c1cccc([N+](=O)[O-])c1` yielded a displacement of 98.4%.
In the case of `COc1ccc(OC)c(N=Cc2c(O)n(-c3ccccc3Cl)c(=O)[nH]c2=O)c1`, the displacement was 98.7%.
Work on `CCNC(=O)/C=C/c1cn(-c2ccccc2)nc1-c1ccccc1` yielded a displacement of 9.4%.
`CC(=O)NC1=NC(=O)/C(=C\c2ccc(N(C)C)cc2)S1` showed a displacement of -23.2%.
Compound `O=C(COc1ccc(Br)cc1)Nc1ccc2nn(-c3ccc(F)cc3)nc2c1` has a displacement of 50.3%.
For `COc1ccc(-c2cc(C(F)(F)F)n3nc(C(=O)NCCCn4ccnc4)c(Cl)c3n2)cc1`, the displacement was 105%.
For `CC1CN(CC(O)COc2ccc3ccccc3c2)CC(C)O1` (stereo not given), the displacement was 0.2%.
Compound `O=C1c2ccccc2C(=O)N1CCc1nc2ccccc2c(=O)n1-c1ccc(Br)cn1` has a displacement of -10.3%.
With `Clc1ccc(OCCCN2CCCCC2)cc1` the displacement was -10%.
For `O=c1[nH]c(=O)n(-c2cccc(Br)c2)c(O)c1/C=C1\C=Nc2ccccc21`, the displacement was 33.4%.
Compound `Cc1cc2nc(-c3cc(NC(=O)COc4ccc([N+](=O)[O-])cc4)ccc3O)oc2cc1C` has a displacement of 0.2%.
Work on `O=c1[nH]c(=S)[nH]c(O)c1C=Nc1ccc(Cl)c(Cl)c1` yielded a displacement of -7%.
`Cn1c(=O)cc(-c2ccccc2)c2cc(Cl)ccc21` was tested, and the displacement was 14.7%.
Compound `O=C(Nc1ccc(Nc2ccccc2)cc1)c1ccc(Cl)cc1Cl` has a displacement of -13.5%.
`COc1ccc(-c2cc(C(F)(F)F)n3nc(C(=O)NCc4ccco4)c(Cl)c3n2)cc1OC` was tested, and the displacement was -5.3%.
Work on `COc1ccc(C/C(N)=N/OC(=O)c2ccccc2Cl)cc1` yielded a displacement of -0.1%.
Work on `Cc1ccc(C(=O)NC(NC(=S)Nc2ccccc2Cl)C(Cl)(Cl)Cl)cc1` (stereo not given) yielded a displacement of -10.7%.
`COc1ccc(/C=C/C(=O)NCc2ccc(C)cc2)cc1OC` gave a displacement of 9.4%.
With `N#C/C(=C(/O)C(c1ccccc1)c1ccccc1)c1nc2ccccc2s1` the displacement was -3.6%.
In the case of `O=C(/C=C/c1ccc([N+](=O)[O-])cc1)Nc1ccc(F)cc1`, the displacement was -2.7%.
Compound `O=C(NCC1CCCO1)c1ccc(F)c2ccccc12` (stereo not given) has a displacement of -13.5%.
Compound `Cc1cc(NC(=O)c2cc(-c3ccccc3)nc3ccccc23)no1` has a displacement of 3.8%.
`O=C(Nc1nc2ccc(Br)cc2s1)c1cccs1` showed a displacement of -3.7%.
Work on `O=C(/C=C/c1ccc([N+](=O)[O-])cc1)NC(=S)Nc1ccccc1Cl` yielded a displacement of -3.4%.
`O=C(NCc1cccs1)c1sc2cc(F)ccc2c1Cl` was tested, and the displacement was -3.8%.
`CN1C(=O)/C(=C\c2ccccc2OCCOc2ccc([N+](=O)[O-])cc2)SC1=S` showed a displacement of 133%.
`CC1=NN(C(=O)c2ccc([N+](=O)[O-])cc2)C(O)(C(F)(F)F)C1` (stereo not given) gave a displacement of 6.8%.
`Cc1cccc(NC(=O)COc2ccccc2)n1` gave a displacement of 13.2%.
Compound `CN(C)c1ccc(C(O)C(C)(O)c2nc3ccccc3n2C)cc1` (stereo not given) has a displacement of 6.1%.
With `Cc1onc(-c2ccccc2Cl)c1C(=O)NC12CC3CC(CC(C3)C1)C2` the displacement was 1%.
`Cc1cc(OCC(=O)NC(C)c2ccccc2)cc(C)c1Cl` (stereo not given) gave a displacement of 1.4%.
`CC(C)C(=O)Nc1ccc(Cl)cc1C(=O)O` was tested, and the displacement was 8.1%.
In the case of `O=C(/C=C/Nc1ccccc1F)c1ccccc1`, the displacement was 8.2%.
Compound `C=CCn1c(SCCC)nc2sc3c(c2c1=O)CCc1ccccc1-3` has a displacement of 0.4%.
Compound `O=C(/C=C/Nc1ccccc1F)c1ccc(Br)cc1` has a displacement of 85.6%.
Work on `CC(=O)Nc1ccc(S(=O)(=O)Nc2cccc(C)c2C)cc1` yielded a displacement of 12.9%.
With `CC(C)(C)c1cc(/C=N/Nc2nnc3c(n2)[nH]c2ccccc23)cc(C(C)(C)C)c1O` the displacement was 4.8%.
`COC(=O)c1c(C)oc2ccc(OCc3c(F)cccc3Cl)cc12` gave a displacement of 91%.
In the case of `N#CC(C#N)=Cc1ccc(-c2ccc3c(c2)COC3=O)o1`, the displacement was 109%.
`CC(C)(CN1CCOCC1)NS(=O)(=O)c1ccc(Cl)cc1` showed a displacement of 7.4%.
`CC(=O)NC1=NC(=O)/C(=C/c2cc(Cl)ccc2OCc2c(F)cccc2Cl)S1` was tested, and the displacement was 112%.
Compound `Cc1ccc(/C=C/C(=O)Nc2cccc3ncccc23)o1` has a displacement of 27.1%.
`O=C(Cc1ccc([N+](=O)[O-])cc1)NCc1ccccn1` gave a displacement of 14.1%.
`COc1ccc(-c2nn(-c3ccccc3)cc2C=O)cc1[N+](=O)[O-]` gave a displacement of -1.7%.
Compound `Cc1ccc(/C(=N\S(=O)(=O)c2cccc([N+](=O)[O-])c2)Nc2ccccc2)cc1` has a displacement of 13.2%.
Compound `Cc1ccc(-c2cc(-c3ccncc3)c(C#N)c(N)c2C#N)cc1` has a displacement of 21.2%.
In the case of `CCOc1ccc(N(CC(=O)N2CCOCC2)S(=O)(=O)c2ccc(SC)cc2)cc1`, the displacement was -1.3%.
`COC(=O)c1cc(Nc2nc3ccccc3nc2NS(=O)(=O)c2ccccc2)ccc1Cl` showed a displacement of 158%.
`COc1cc(/C=C2/SC(=S)N(C)C2=O)ccc1OCc1ccc(Br)cc1` showed a displacement of 88.9%.
`COc1ccc(C(=O)/C=C/c2ccc(-c3ccccc3[N+](=O)[O-])o2)cc1` showed a displacement of 13.8%.
`O=[N+]([O-])c1ccc(-c2ccc(/C=N/n3cnnc3)o2)cc1` gave a displacement of 139%.
Work on `CCOC(=O)C1=C(C)N=c2s/c(=C/c3ccc(Cl)cc3)c(=O)n2C1c1ccccc1` (stereo not given) yielded a displacement of 90.8%.
`CCc1ccc(NC(=O)CC2Nc3ccccc3NC2=O)cc1` (stereo not given) showed a displacement of -35.7%.
With `O=C(O)c1ccccc1C(=O)c1ccc(Cl)c(N2C(=O)CCC2=O)c1` the displacement was -1.3%.
`Cc1ccc(-c2nc3cc(Cl)cc(Cl)c3o2)cc1NC(=O)c1ccc2c(c1)OCCO2` was tested, and the displacement was 6.6%.
`CCOc1ccc(-c2cc(OCC)c3c(C)oc(C)c3c(=[O+]CC)c2)cc1` was tested, and the displacement was 2.4%.
`Cc1ccc(NC(=O)c2cccc(C(=O)Nc3ccc(C)c(C)c3)c2)cc1C` showed a displacement of -0.1%.
Compound `CCN1CCc2c(sc(NC(=O)Nc3ccc(Cl)cc3)c2C(N)=O)C1` has a displacement of 21.3%.
`CCOc1cccc(NC(=O)/C(C#N)=C/c2cn(CC(=O)Nc3ccccc3)c3ccccc23)c1` gave a displacement of 104%.
Compound `Clc1ccc(N2CCN(N=Cc3c(Cl)cccc3Cl)CC2)cc1` has a displacement of 8.5%.
Compound `CC1(C)CC(=O)c2cnc(NC(=O)Cc3ccc(Cl)cc3)nc2C1` has a displacement of -0.2%.
Compound `O=C1c2c(Cl)ccc(Cl)c2C(=O)N1c1ccccc1O` has a displacement of 9.8%.
For `CCOc1ccc(S(=O)(=O)NCc2ccccc2Cl)c2ccccc12`, the displacement was 3.4%.
